Screens deposited in PubChem BioAssay by Sanford-Burnham Center for Chemical Genomics.
Hits are enriched below; roughly 4.1% of the tested compounds scored in any of these assays.
NALP1 inh – inhibitors of NALP1 inflammasome in yeast; inhibition, % at 10 µM; S. cerevisiae NALP1/ASC/caspase-1 growth, X-gal OD620, 72 h; hit rate 0.61% among 280,000; in the data active means inhibition mostly above about 24%, no sharp cut-off; inactive means mostly below about 32%
tim23-1 inh – growth inhibitors of tim23-1 mutant yeast; S. cerevisiae tim23-1 growth, BacTiter-Glo luminescence, 24 h; inhibition, % at 20 µM; hit rate 1.3% among 330,000;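 active means growth inhibition of the mutant yeast at or above 50%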;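 further: temperature-sensitive mutant grown at 25 °C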
NLRP3 yeast inh – inhibitors of NALP3 inflammasome in yeast. hit rate 0.39% among 330,000. Yeast reconstituted NLRP3/ASC/caspase-1, beta-gal luminescence, 24 h. inhibition, % at 10 µM;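 active means inhibition of 50% or more; inactive means inhibition below 50%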
tim10-1 inh – inhibits growth of tim10-1 mutant yeast. S. cerevisiae tim10-1 ts strain growth, BacTiter-Glo, 24 h. AID 463190. hit rate 2.2% among 330,000. inhibition, % at 20 µM;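 active means inhibition of at least 40%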;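 further: mutant grown at 25 °C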
TIM10 inh – growth inhibitors of TIM10 yeast strain; inhibition, % at 10 µM; S. cerevisiae TIM10 strain growth, BacTiter-Glo luminescence, 24 h; hit rate 1.4% among 330,000;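 active means inhibition of 40% or more at the single tested concentration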;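 further: wild-type TIM10 isogenic control strain grown at permissive 25 °C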
Large screens that a line does not name were inactive.

COc1ccc(-n2cc(CNCCc3cnc[nH]3)c(-c3cccc(F)c3)n2)cc1	NALP1 inh 27
CCOc1cccc(CNCCSc2nnnn2C)c1	NALP1 inh 27
CCOC(=O)COc1ccccc1/C=C\[N+](=O)[O-]	NALP1 inh 102 (no result: tim23-1 inh, NLRP3 yeast inh, tim10-1 inh, TIM10 inh)
O=C(CN1CCC(O)(c2ccc3c(c2)OCO3)CC1)N1CCOCC1	none
C=CCn1c(-c2cccs2)nc2nc3ccccc3nc21	none
CCCCNC(=O)c1cc(-c2ccc(OC)c(OC)c2)on1	NALP1 inh 42.9
Fc1cc(F)c(C2SCCN2C(=S)Nc2cccc(C(F)(F)F)c2)c(F)c1 (stereo not given)	NALP1 inh 37.1
CN(C)Cc1c(C(=O)N/N=C/c2ccncc2)nnn1-c1nonc1N	none
COc1ccccc1NC(=O)CCCN1C(=O)C2CC=CCC2C1=O (stereo not given)	none
CCc1ccc(S(=O)(=O)/N=C2\C=CC(=O)c3ccccc32)cc1	none
O=c1[nH]c2ccccc2nc1C(F)(F)F	NALP1 inh 37.3
COc1ccc(C(=O)NNC2=NCCCCC2)cc1	none
CCCCN(CC)CCNC(=O)CCC(=O)Nc1ccc2nc(N3CCN(C)CC3)cc(C)c2c1	NALP1 inh 36
CCOC(=O)N1CCN(C(=O)CN2C(=O)COc3ccc(C(C)(C)C)cc32)CC1	NALP1 inh 26
COc1cc(/C=C/C(=O)OCC(=O)Nc2ccc([N+](=O)[O-])cc2)ccc1O	none
Cc1ccc2c(c1)c(N=Nc1ccc([N+](=O)[O-])cc1)c(O)n2C	NALP1 inh 33.1
CCOC(=O)c1ccc(S(=O)(=O)NNc2ccc(C(F)(F)F)cn2)cc1	none (no result: NALP1 inh)
COc1cc2c(cc1OC)C(c1cccs1)NCC2 (stereo not given)	none
COCCNC(=O)CCc1c(C)nc2c(-c3ccc(F)cc3)c(C)nn2c1C	NALP1 inh 36
CN(C)c1nc(-c2ccccc2)c2cnn(Cc3ccccc3)c2n1	none
FC(F)(F)c1ccc(/C=N/NC(=S)NC2CCCCC2)cc1	none
CCOC(=O)c1cn(CC(=O)Nc2cccc(F)c2)nn1	NALP1 inh 21
COc1ccc(NC(=O)c2ccccc2F)cc1Cl	none
CCOC(=O)c1cc(-c2ccc(Cl)s2)[nH]n1	NALP1 inh 44
NS(=O)(=O)c1ccc(NNC(=O)c2ccccc2C(=O)O)cc1	none (no result: NALP1 inh)
COc1ccc(NC(=O)NNC(=O)COc2ccc3cc(Br)ccc3c2)cc1OC	NALP1 inh 29.9
C=CCNCCCOc1ccc(Cl)cc1Br	NALP1 inh 46
N#CCC(=O)N/N=C/c1cn(Cc2cccc3ccccc23)c2ccccc12	NALP1 inh 41
Nc1cc(-c2ccc(Br)cc2)nc2cc(-c3ccccc3)nn12	none
Cc1ccc(/C=N/NC(=O)CN2CCN(S(=O)(=O)c3ccc(Br)cc3)CC2)s1	none
C/C(=N\NC(=S)NCCc1ccccc1)c1cccc(Br)c1	none
Cc1ccc(C(=O)NC(C)C2CCCO2)o1 (stereo not given)	none
CSCCC(NS(=O)(=O)c1ccc(C)cc1)C(=O)NC1CCCCCC1 (stereo not given)	none (no result: NALP1 inh)
Cc1cc(NC(=O)CCC(=O)N(c2ccccc2C)C(C(=O)NC2CCCC2)c2ccccc2)no1 (stereo not given)	none
C1CCCCCC2(CCCCC1)OCC(CN1CCOCC1)O2 (stereo not given)	NALP1 inh 54
COc1ccccc1NC(=O)c1ccc(Br)o1	NALP1 inh 27.7
COc1ccc(N=C2O/C(=C/c3sc(=S)n(CC4CCCO4)c3O)N=C2C#N)cc1 (stereo not given)	none
CC(c1ccon1)N(C)C(=O)CCc1nnc(C2(c3ccc(Cl)cc3)CCC2)o1 (stereo not given)	none
CCOc1ccc(NC(=O)c2ccc(NC(=O)c3cn4c5c(c(N6CCN(C)CC6)c(F)cc5c3=O)OCC4C)cc2)cc1 (stereo not given)	NALP1 inh 86
Cc1cc(=O)oc2cc(OCC(=O)OCC(=O)NCCc3ccccc3)ccc12	none
N=c1n(CCN2CCOCC2)c2ccccc2n1CC(O)COc1ccccc1 (stereo not given)	none
COc1ccc(CNCCC(c2ccc(F)cc2)c2ccc(OC)cc2)cc1 (stereo not given)	NALP1 inh 79
Cc1ccc(NC(=O)Cn2nc(C(=O)O)c3ccccc3c2=O)c([N+](=O)[O-])c1	none
Cc1cc(Nc2cccc(F)c2)nc(NCc2ccccc2)n1	NALP1 inh 72
CCOC(=O)N1CCN(C(=O)CN(C2CCCCC2)S(=O)(=O)c2ccc(F)cc2)CC1	NALP1 inh 38
COC(=O)c1sc(=S)sc1C(=O)OC	none
O=C1/C(=C/c2cccnc2)CCC/C1=C\c1cccnc1	NALP1 inh 78 (no result: tim23-1 inh, NLRP3 yeast inh, tim10-1 inh, TIM10 inh)
Cc1c(NC(=O)c2ccc(F)cc2)c(=O)n(-c2ccccc2)n1C	NALP1 inh 36
Nc1cc(=O)[nH]c(SCC(=O)Nc2ccc([N+](=O)[O-])cc2)n1	none
Nc1ccc2nc(SCC(=O)N3CCOCC3)sc2c1	NALP1 inh 40
CCC(=O)OCC(=O)c1c(N)n(Cc2ccccc2)c(=O)n(C)c1=O	NALP1 inh 32.1
CCOc1ccccc1NC(=O)CSc1ccccc1	NALP1 inh 27.3
O=[N+]([O-])c1cc(S(=O)(=O)N2CCCC2)ccc1O	none
COc1ccc(C(C(=O)NC(C)C)N(C(=O)CCC(=O)Nc2nccs2)c2ccccc2F)cc1 (stereo not given)	NALP1 inh 33
COc1ccc(C(CNC(=O)COc2ccc(Cl)cc2C)N2CCCCC2)cc1 (stereo not given)	none
CN(Cc1ccccc1)S(=O)(=O)c1ccc(Cl)c(C(=O)NCc2cccnc2)c1	none (no result: NALP1 inh)
COc1ccc(OC)c(-n2cnc3cc(C(=O)NCCCN4CCOCC4)ccc32)c1	NALP1 inh 23
CCCc1c(C(=O)N/N=C/c2cccnc2)nnn1-c1nonc1N	none
CCn1cnc2c(cnn2-c2ccccc2)c1=O	NALP1 inh 36
CCCCN(C(=O)c1ccc(C)c(S(=O)(=O)N2CCOCC2)c1)c1c(N)n(CC(C)C)c(=O)[nH]c1=O	none (no result: NALP1 inh)
COC(=O)c1sc(NC(=O)c2cc3c(s2)CCCC3)nc1C	NALP1 inh 33
Cc1ccc(CNC(=O)c2csc3c2CCCCC3)cc1	NALP1 inh 43
CCOc1ccccc1NC(=O)COC(=O)CN1C(=O)NC(C)(C)C1=O	none (no result: NALP1 inh)
O=[N+]([O-])c1cc(S(=O)(=O)N2CCCCCC2)ccc1F	NALP1 inh 79 (no result: tim23-1 inh, NLRP3 yeast inh, tim10-1 inh, TIM10 inh)
O=C(CN1CCN(Cc2cccc3ccccc23)CC1)NCCc1ccccc1	NALP1 inh 27
CC(C)Cn1c(-c2csc3ccccc23)n[nH]c1=S	none
COc1ccc(N2CCN(c3ccc(C(=O)O)cc3[N+](=O)[O-])CC2)cc1	none
